# According to PubChem BioAssay AID1851 (National Center for Advancing Translational Sciences (NCATS), 2009):
# In all, about 16,000 compounds went through this assay and about 5,800 (36%) were called active. Roughly 23% stayed inconclusive and do not appear here. Calls follow the shape of the dose curve; as a rule, active = well fitted curve in the direction sought with a large enough effect; inconclusive = small, poorly fitted or top-dose-only effect, or effect the other way; inactive = no such curve, though single readings can be large or run the other way. The list shows a part of the results.
# Molecular target: Cytochrome P450 2C19 (Homo sapiens) (UniProt P33261)
# Test: Cytochrome panel assay with activity outcomes
# Conditions: recombinant CYP, pro-luciferin dealkylation, luminescence, p450-cyp2c19; series mostly up to 57.1 µM
# % is scaled to controls: 0 for no effect and ±100 for the full control effect.
# Sequence of Cytochrome P450 2C19 (Homo sapiens) (P33261 whole entry, looked up): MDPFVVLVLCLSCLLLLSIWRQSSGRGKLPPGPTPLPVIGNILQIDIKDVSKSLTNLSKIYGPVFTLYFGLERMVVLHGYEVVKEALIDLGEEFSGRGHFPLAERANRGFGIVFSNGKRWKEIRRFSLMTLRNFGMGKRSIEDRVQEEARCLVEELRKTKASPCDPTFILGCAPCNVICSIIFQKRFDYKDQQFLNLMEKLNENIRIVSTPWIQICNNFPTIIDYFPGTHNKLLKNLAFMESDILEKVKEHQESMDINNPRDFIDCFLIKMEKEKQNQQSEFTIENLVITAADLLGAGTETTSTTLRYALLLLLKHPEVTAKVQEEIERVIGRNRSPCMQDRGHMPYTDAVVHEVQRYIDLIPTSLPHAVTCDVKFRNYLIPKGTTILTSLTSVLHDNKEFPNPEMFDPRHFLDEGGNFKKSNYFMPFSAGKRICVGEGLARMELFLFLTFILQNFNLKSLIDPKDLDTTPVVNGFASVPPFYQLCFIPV
Structure (SMILES),AC50,"activity, negative = inhibition"
O=C(OCn1ncc(Cl)c(Cl)c1=O)c1cccc(C(F)(F)F)c1,2.24 µM (active),–
COc1ccccc1-c1nc(N2CCOCC2)c2ccccc2n1,inactive,–
Cc1cnc(CNc2cc(-c3ccccc3C)ncn2)cn1,inactive,–
CN1C(=C2C(=O)OC(C)(C)OC2=O)Sc2ccccc21,1 µM (active),–
N[C@H](C(=O)O)c1cccc(O)c1,inactive,–
Cc1cc(=O)[nH]c(-n2[nH]c(C)cc2=O)n1,inactive,–
C[C@@H](c1ccccc1)N1C(=O)[C@@H]2[C@H]3C(=CC[C@H]2C1=O)C(=O)[C@H]1O[C@H]1[C@H]3O,–,18.8% [at 11.4 µM] (inactive)
C#CCSc1nc(Cc2ccc(Cl)cc2)nc2ccccc12,0.501 µM (active),–
O=C(N/N=C/c1ccc([N+](=O)[O-])s1)c1ccccc1Br,28.2 µM (active),–
CC(=O)NCCNc1ncnc2ccc(-c3ccc4c(c3)OCO4)cc12,6.31 µM (active),–
Cc1ccc(-n2c(O)cnc2Nc2nc(C)cc(C)n2)cc1,inactive,–
COc1ccc(C(=O)N2CCC3(CCCN(Cc4ccncc4)C3)CC2)cc1,inactive,–
O=C1C2Sc3[nH]c(=O)sc3C(c3ccccc3)C2C(=O)N1c1ccccc1 (configuration not stated),2.24 µM (active),–
Cc1c(N2CCCC2)cc2c(c1NC(=O)c1ccccc1Cl)C(C)(C)CC2(C)C,0.794 µM (active),–
BrC(c1cccc2ccccc12)c1cccc2ccccc12,1.26 µM (active),–
COc1cc2c(cc1OC)-c1cc3ccc(OC)c(OC)c3c[n+]1CC2,inactive,–
CC(=O)NCCNc1ncnc2ccc(-c3ccoc3)cc12,inactive,–
COc1ccc(N2C(=O)c3ccccc3NC2c2ccc(OC)c(CSc3ccccn3)c2)cc1 (configuration not stated),0.891 µM (active),–
CC(=O)OC[C@@H]1O[C@@H](O/N=C2/C[C@@H](O)[C@@H](O)[C@@H]3[C@@H]4C(=O)N(C5CCCCC5)C(=O)[C@H]4CC[C@H]23)[C@H](OC(C)=O)[C@H](OC(C)=O)[C@@H]1OC(C)=O,–,9.71% [at 11.4 µM] (inactive)
Cc1ccccc1Oc1ncnc2oc(-c3ccccc3)cc12,3.98 µM (active),–
C=CC[C@@H]1C=C[C@@H](O/N=C\C[C@@H]2C=C[C@H](OC(C)=O)[C@H](COC(C)=O)O2)[C@@H](CO)O1,–,17.2% [at 11.4 µM] (inactive)

Structure (SMILES),AC50,"activity, negative = inhibition"
CCOc1ccc(OCC)c(-c2c(=O)n(OCc3ccc(C(C)(C)C)cc3)c3ccccc3[n+]2[O-])c1,1.58 µM (active),–
Cc1cc(C)n(Cc2ccc(NC(=O)c3ccc(COc4ccccc4Br)cc3)cc2)n1,3.98 µM (active),–
COc1ccc(CCN2C(=O)C(Oc3ccccc3C)C2c2ccc3c(c2)OCO3)cc1OC (configuration not stated),0.501 µM (active),–
CC(=O)N1CCN(S(=O)(=O)c2ccccc2)C1c1ccccc1 (configuration not stated),11.2 µM (active),–
c1nc(NC2CCNCC2)c2cc(-c3ccc4c(c3)OCO4)ccc2n1,inactive,–
CCCNC(=O)CSc1nc(-c2cccs2)cc(C(F)(F)F)n1,0.562 µM (active),–
COC(=O)C[C@@H]1O[C@H]1[C@H](C)[C@@H](OC)C(C)C,3.98 µM (active),–
Cc1ccc(NS(=O)(=O)c2ccc(OCC(=O)Nc3cccc([N+](=O)[O-])c3)c(C)c2)cc1,2 µM (active),–
CC(C)c1ccc(/C(C(=O)O)=C(\O)C(=O)O)cc1,–,-8.84% [at 11.4 µM] (inactive)
O=C(CS(=O)c1cccc(C(F)(F)F)c1)Nc1ccccc1Cl (configuration not stated),2.82 µM (active),–
NC(=O)CNCCC(c1ccccc1)c1ccccc1,inactive,–
COc1ccc(NC(=O)c2cccs2)c([N+](=O)[O-])c1,inactive,–
NCc1ccccc1CC(=O)N[C@@H]1C(=O)N2C(C(=O)O)=C(CSc3nnnn3CC(=O)O)CS[C@@H]12,inactive,–
CCN(Cc1cc(Cl)cc(C)c1O)Cc1c(O)ccc2ccccc12,1.26 µM (active),–
CC#CCOC(=O)c1c(C)nc2sc3c(c2c1N)CC[C@@H](O)C3,25.1 µM (active),–
Cc1nn(C(C)C(=O)Nc2ccc(Cl)cn2)c(C)c1[N+](=O)[O-] (configuration not stated),3.16 µM (active),–
CSc1ccc2nnc(-c3cccc(F)c3)n2n1,15.8 µM (active),–
O=C(Nc1nnc(C2CC2)s1)C1Cc2ccccc2CN1S(=O)(=O)c1ccccc1F (configuration not stated),0.0282 µM (active),–
COc1ccc(OC)c(NC(=O)CC(Cc2ccccc2OC)C(=O)O)c1 (configuration not stated),inactive,–
COCC(=O)N1CCC2(CC1)CCN(C(=O)Nc1cccc(F)c1)CC2,inactive,–
COc1ccccc1NC(=O)Nc1nnc(-c2ccco2)s1,1.78 µM (active),–

Structure (SMILES),AC50,"activity, negative = inhibition"
O=C(Nc1nc(-c2ccccc2)cs1)c1cccc([N+](=O)[O-])c1,1.58 µM (active),–
CCC(CC)C(=O)Nc1cccc(/C(C)=N/NC(=O)c2c(Br)cnn2C)c1,inactive,–
CS(=O)(=O)Nc1cccc(-c2cncnc2NCc2cccnc2)c1,3.16 µM (active),–
COC(=O)[C@@]1(Cc2ccccc2)[C@H]2c3cc(C(=O)N4CCCC4)n(CCc4ccccn4)c3C[C@H]2CN1C(=O)c1ccccc1,25.1 µM (active),–
CN(CCO)c1cc(Sc2nc3ccccc3s2)c2nonc2c1[N+](=O)[O-],11.2 µM (active),–
CCOC(=O)C1=C(C)NC2=C(C(=O)C(C(=O)OCC)C(c3ccc(OC)cc3)C2)C1c1ccccn1 (configuration not stated),20 µM (active),–
Cc1ccc2c(C)nc(Nc3nc(CSc4nc5ccccc5[nH]4)cc(=O)[nH]3)nc2c1,7.08 µM (active),–
O=C(O)c1cccnc1C(=O)O,inactive,–
CCCC/C=C/C(NC(=O)c1ccccc1)c1ccccc1 (configuration not stated),7.94 µM (active),–
c1ccc(Nc2ncnc3ccc(-c4ccc5c(c4)OCO5)cc23)cc1,inactive,–
CN(C)CCCn1cc(C2=C(c3c[nH]c4ccccc34)C(=O)NC2=O)c2ccccc21,inactive,–
Oc1ccc(C2Nc3cccc4cccc(c34)N2)c(O)c1,5.62 µM (active),–
COc1ccc(CC(=O)NCc2ccccn2)cc1OC,28.2 µM (active),–
CN1CCN(C2=Cc3ccccc3Oc3ccc(Cl)cc32)CC1,3.98 µM (active),–
O=C(CSCc1ccccc1Cl)NN1C(=O)c2ccccc2C1=O,10 µM (active),–
CN(C)CCCO[C@H]1[C@@H]2OC(C)(C)O[C@@H]2O[C@@H]1[C@H](O)CO,inactive,–
CCN(CC)C(=O)CCNS(=O)(=O)c1ccc(C)cc1,5.01 µM (active),–
CCOC(=O)c1nnn(-c2nonc2N)c1-c1ccc(C)cc1,1.58 µM (active),–
CC(C)(C)NC[C@H](O)COc1cccc2[nH]c(=O)[nH]c12,inactive,–
NS(=O)(=O)c1cc2c(cc1Cl)=NC(CCC(=O)O)=NS=2(=O)O,–,22.1% [at 11.4 µM] (inactive)
